Test results from PubChem BioAssay AID1347426 (Functional Genomics Laboratory (NCATS/FGL), 2020).
About 1,400 (4.5%) of roughly 31,000 sequences were called active.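 The calls were made as follows: active = median seed-adjusted z-score above 1 or below -1; inactive = the rest.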 The full list was thinned out, with actives kept by preference.

assay: Novel Modifiers of Survival Motor Neuron (SMN) Protein: Gene Identification via Genome-wide siRNA Screen; conditions: HEK293T SMN2-luciferase reporter, siRNA knockdown, 72 h; actives lie on both sides;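 also: luminescence tracks full-length SMN protein made from the SMN2 reporter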
Method in brief: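 HEK293T cells stably carrying an SMN2 promoter/splicing cassette–luciferase reporter were reverse-transfected with 1 pmol siRNA per well (druggable-genome library, 3 siRNAs per gene) and grown 72 h at 37 °C. Luminescence, normalized to negative-control siRNA and log10-transformed, was scored as MAD.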

| Sequence | median seed-adjusted z-score |
| --- | --- |
| GUCUAAUGCACUUAGCUAATT against HEL308 | 0.229 (inactive) |
| CGGUGACUCUUUAUGCACATT against PMPCB | 0.507 (inactive) |
| AGAACAUCAUCGCGCGGGATT against FOXB1 | 0.223 (inactive) |
| CAAAACAGACCGAAAGAAATT against DBX2 | 0.244 (inactive) |
| GGACCGGAGCAGUAUAGAATT against TRIM37 | -0.108 (inactive) |
| CCCUCAGACUGUACGCAGATT against PGM5 | -0.0543 (inactive) |
| GGGCGAGCAUUUUCGAGAATT against USP7 | 0.105 (inactive) |
| CAGACUUGCUUAAUAGUAATT against ZFP1 | 0.0391 (inactive) |
| GCAUCGACAUGUCCUGGGATT against PUF60 | 2.26 (active) |
| CAAUACGAUUGGGACAUUATT against UXS1 | 0.25 (inactive) |
| GAGAGAAAAGGGUCACAAATT against GPR61 | 0 (inactive) |
| CCAUUGACAAUUCAACUUATT against ST8SIA1 | -0.25 (inactive) |
| UACCAGAUCUCAAAAAGAATT against CCR5 | -0.0281 (inactive) |
| GAAUUAUGGAUGACGAUAATT against CAPSL | -0.168 (inactive) |
| CGGCUUGAAUUUGAUCUAUTT against AASDHPPT | 0.64 (inactive) |
| GCUAUGUCAUCACUACCAATT against KCNAB3 | 0.0697 (inactive) |
| CCCUCGAGCAUGUUCCAAATT against PRPF6 | -1.06 (active) |
| CAAGAAUGACUGUGAUGAATT against PLA2G12A | 0.139 (inactive) |
| CUUCCUGGGUGUAAUGUUATT against IGSF1 | 0.258 (inactive) |
| CUUCCUAGGUUACAAGUAATT against FAM84B | -0.431 (inactive) |
| GGUUCGAGGUAAACCCUAATT against CTPS2 | 1.08 (active) |
| GGAUAGAGGUUUCCAGUUUTT against CNBP | -1.14 (active) |

| Sequence | median seed-adjusted z-score |
| --- | --- |
| GGAUGAAAAAUACCGGUGUTT against UGT8 | 0 (inactive) |
| CAUCAUCUAUGUAAGCCUATT against PRKD1 | -0.323 (inactive) |
| GCAGUACACGAGAAAGUCATT against 1-Sep | 0.0103 (inactive) |
| CAAACUCUACAUCACCUUUTT against GPR32 | -1.2 (active) |
| CCGGUCAACUGUUACGUAUTT against GJA5 | 0.707 (inactive) |
| GGACGAUGCUGAUACGGUATT against NOP2 | 1.15 (active) |
| CUAUCACUGUCUCAAGUCATT against ITGA10 | 0.378 (inactive) |
| GAGAUGAACCGGAACAUCATT against LOC650864 | 0.214 (inactive) |
| CCCUUGUAGUGAAACGGAATT against CYP4F8 | 0.756 (inactive) |
| GGACAACAGUCGGUCGAAUTT against ANP32C | -0.421 (inactive) |
| CAUAACCACUUUAAAGUCATT against GAB1 | 0.373 (inactive) |
| GAGAGUAUCGAAACCGUUUTT against GNPTAB | 0.296 (inactive) |
| CCUUCAUUAAUGAGUCAUATT against ZNF426 | 0.2 (inactive) |
| GGAACUACGUCCACACCCATT against GHRHR | 0 (inactive) |
| GGAAGUCUCUUGUCUGCAATT against RNASEL | 0 (inactive) |
| GAACAGUCCCUGGUUCCCATT against ECSIT | -0.116 (inactive) |
| GGAAACUCUGUUUACGUUATT against BTAF1 | -1.19 (active) |
| GCUGUGAGAUUUACUCUGATT against ALAS1 | -1.15 (active) |
| GAGAACAUGUUGUUCCGCUTT against SSPO | 0.397 (inactive) |
| AGCAAUAACUCGUGUAGCATT against EFNA2 | -0.314 (inactive) |
| GGCUGAAUUAUGACCGGAATT against PPFIA4 | 0.0399 (inactive) |
| GGAUAUUGCGUUUGGAACATT against TDP1 | -0.352 (inactive) |

| Sequence | median seed-adjusted z-score |
| --- | --- |
| CGAAUGCUGAGGCUACAAATT against SLC9A5 | -0.545 (inactive) |
| GUAUCUCAACAUCAAACUATT against LSM2 | -1.48 (active) |
| CCUUUUACAUGUUCUAUUUTT against SIVA1 | 0.0451 (inactive) |
| GGAAGUACAUGAACGCAGUTT against EFTUD1 | -1.39 (active) |
| GGUUUGCCCUUAUCUUGUATT against RDH10 | -0.28 (inactive) |
| GGAGACAAGCACAAGCUGATT against S100B | 0.862 (inactive) |
| GCAGUAAUAUUUAUCUCUUTT against SUCNR1 | 0 (inactive) |
| CGGUACUACCCAAACGUCATT against APOBEC3D | -0.0215 (inactive) |
| GGAUCUCAUGAGGCGAAUATT against EIF5 | 0.362 (inactive) |
| CAUUCGGAGAAGUCGCAAATT against DDX59 | -0.859 (inactive) |
| ACGUGUUUGCUUCCACAAATT against NEURL2 | 1.39 (active) |
| CAAUUCUUGUCAUUUGAAATT against SLC25A19 | -0.104 (inactive) |
| GGAACAUAGUCUUCAGGUATT against KIF20A | 0.906 (inactive) |
| AGGUUUGGCUCAACUCUGATT against P2RX2 | 0.0454 (inactive) |
| CAACGACAGCAGUCCCAUUTT against EGR1 | 0.0836 (inactive) |
| CGUAGUAUAUUAACAAGUATT against MKKS | 1.03 (active) |
| GAUGAACCCUGGAACUUCATT against ZNF354B | 0.393 (inactive) |
| AAUCAGAUCAAAAACAUAATT against TNFRSF10C | 0 (inactive) |
| ACAGCGCUCUCAAUCCCUUTT against GPR150 | -0.129 (inactive) |
| GAGACUGUGCAGAUGUAUATT against ANGPT1 | 0.289 (inactive) |
| UCACUGUGCUACAUCAUCATT against MYL7 | -1.21 (active) |
| GCUGAUUUUUGCUAAUAAATT against ARL5A | 0 (inactive) |

| Sequence | median seed-adjusted z-score |
| --- | --- |
| ACUUCUACAUCAACGACAATT against ALDH4A1 | 0.0362 (inactive) |
| GGAGACUUCUUACCCACCATT against PSMD4 | 1.46 (active) |
| CCGAUCAAGUGAACAUAGATT against AKAP4 | 0.116 (inactive) |
| GAUAUUCUCUGUGACGUGATT against BACH2 | 0 (inactive) |
| GGAGGACAUCGACCAGAUATT against APBA1 | 0.305 (inactive) |
| GGCGAACAGUUCUACAUGUTT against IFT57 | -1.1 (active) |
| AGAUGUACCUAUGUCAAGATT against OVOL1 | -0.0414 (inactive) |
| CAAGCUGUCUAAGUCCAAATT against NOVA1 | -0.486 (inactive) |
| GGACAUUCGUCAGAUUUAUTT against TEAD1 | 1.31 (active) |
| GCGAUGAUGUGGAACCUUATT against TBC1D9 | -0.0473 (inactive) |
| GGAGUUGAAGGCCUACAAATT against APOE | 0.0321 (inactive) |
| GGAGUGACCGGAAACAUCATT against PRKCD | -0.236 (inactive) |
| GAGUGACUGUAGAGCCUCATT against GCS1 | 0.819 (inactive) |
| GGAAGACUAUUGGAUAGAATT against ARHGAP18 | 0 (inactive) |
| GGAUAUGCCUUAGAUUACATT against PRTFDC1 | 0.493 (inactive) |
| GCAGCUGCCGGAAAUGUUATT against KRT81 | -0.0955 (inactive) |
| CAGAGACUGUUAUCCAUUUTT against SLC25A36 | 0.134 (inactive) |
| CACGCAGAGUUACCGAAAATT against SPEN | -1.69 (active) |
| CUACUGUUCUUGACCACAATT against DHX15 | 1.36 (active) |
| GAAUCCUGAUGGGUAUGAATT against CPD | -0.198 (inactive) |
| GCUCAGCUCUGGUACUUUATT against GTF2H4 | -0.261 (inactive) |
| CAGUGAUGGUUAAGAACGATT against A2M | -1.96 (active) |

| Sequence | median seed-adjusted z-score |
| --- | --- |
| GUACUGUAGAGAAAGCGUATT against ZNF606 | 0.118 (inactive) |
| CGAAGUUCACUAUCGAACATT against DNAH11 | 0.104 (inactive) |
| CAGACAAAUUUUAACCACATT against SLC17A8 | -0.332 (inactive) |
| ACUGUGAAAUUGGACCAAUTT against RABIF | 0 (inactive) |
| GGAAUGAUCUGACUAACUUTT against PECI | -0.0254 (inactive) |
| GAACAUUGGUGACUAUAUUTT against GRIP2 | -0.0256 (inactive) |
| GGGUAAACGAUUCCAGCAATT against N-PAC | 0.0542 (inactive) |
| GGACUCCCAUCAGUUCCUATT against MFSD4 | -1.89 (active) |
| GGAAUGUGGUAACAGGAGATT against GMPR2 | 0.232 (inactive) |
| AGCACGAAGGCAAACCCUATT against CRIP1 | -0.622 (inactive) |
| AGAACUCACCUCCUGAUUATT against YY1 | 1.94 (active) |
| GGAUCACUCUAACAUCGGATT against PDE1C | 0.157 (inactive) |
| CUGCGGACCCAAUACAUGATT against ARID3A | -1.11 (active) |
| GCACUGUGCUUAAGCUGGATT against PKN1 | -0.753 (inactive) |
| CAUUAUCACUGGUGCACUUTT against CHN1 | 2.1e-05 (inactive) |
| ACACGUUGGAAGUAGCUGATT against OTUD4 | 0.167 (inactive) |
| CUACGAGAAUAAUUCGGAATT against THOC1 | -3.04 (active) |
| CCUUCAAUCACCGACCUUATT against SYNJ2 | 0.0202 (inactive) |
| CAUUGGGCCUAGAAAUUCATT against CNKSR1 | 0.217 (inactive) |
| AGGCCUUGGUGGAACAUGUTT against PSAP | 0.107 (inactive) |
